Screening results: PubChem, National Center for Advancing Translational Sciences (NCATS)
The list is not random: actives were taken first. Their share in the collection is about 19%.
HT1080 IDH1KD tx: HT-1080 IDH1 knockdown cell toxicity (counter line) | Potency, µM (doses to about 46.1 µM), for inactives: at the highest dose activity, negative = toxicity, most hits filed as cytotoxic | hit rate 2% among 360,000 | HT-1080 IDH1 knockdown viability, ATP luminescence, 48 h;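 note: potency is the fitted concentration of half-maximal effect; 0% = DMSO wells and -100% = cell-free medium wells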
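IDH1KD HT-1080 cells, 750/well, RPMI + 5% FBS; compound pinned after 2 h settling; 48 h, 37 °C; CellTiter-Glo luminescence; % activity normalised to DMSO and no-cell wells; curves fitted, classed by r2 and efficacy.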
DT40 TDP1 CPT: DT40-hTDP1 cell growth loss with CPT. hit rate 12% among 420,000. chicken DT40 Tdp1-/-;hTDP1 cells + 20 nM CPT, ATP luminescence, 48 h. Potency, µM (top dose mostly 46.2 µM), for the others: at the highest dose activity change, negative = growth inhibition, actives largely listed as inhibitors; note: potency is the fitted concentration of half-maximal effect; nearly all actives have a fitted effect of over 55% in size
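Chicken DT40 Tdp1-/- cells complemented with human TDP1, 400 cells/well, exposed to compounds plus 20 nM camptothecin for at least 48 h at 37 C; viability read as ATP content by CellTiter-Glo luminescence.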
IL-1B inflam inh: inflammasome signaling inhibition, IL-1 beta readout; activity change, % at 57.5 µM; THP-1 LPS/ATP IL-1B secretion, AlphaLISA, 16 h; active compounds read low; hit rate 4.7% among 360,000; AID 743279; in the data active = activity change below about -50%; inconclusive = mostly about -30% to -49%
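Secreted IL-1B measured by AlphaLISA bead assay after 16 h compound exposure of THP-1 cells; compounds (final up to 57.5 uM) added 1 h before LPS (250 ng/mL) and ATP (1.25 mM) stimulation; lower signal means less secretion.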
HT1080NT lethal: kills 2HG-producing HT-1080-NT fibrosarcoma cells. HT-1080-NT fibrosarcoma viability, CellTiter-Glo ATP luminescence, 48 h. Potency, µM (doses to about 46.1 µM), for the others: at the highest dose activity, negative = less viability, hits mostly cytotoxic. hit rate 1.6% among 360,000;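 note: NT is the 2HG producing partner of a matched IDH1 knockdown line; potency is the fitted concentration of half-maximal effect; 0% = DMSO-treated cells and -100% = media-only wells without cells; nearly all actives have a fitted effect of over 55% in size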
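Viability of the 2HG-overproducing fibrosarcoma line after 48 hours of compound exposure at 37 degrees C was determined by luminescence with CellTiter-Glo, and concentration-effect curves were then fitted and categorized.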
DT40 TDP1 no CPT: qHTS for Inhibitors of human tyrosyl-DNA phosphodiesterase 1 (TDP1): qHTS in cells in absence of CPT; Potency, µM (titrated, usually from 46.2 µM), for inactives: at the top dose activity change, negative = growth inhibition, hits mostly inhibitors; AID 686978, 2013; DT40 Tdp1-/- hTDP1 cells, no CPT, ATP luminescence, 48 h; hit rate 15% among 420,000; note: potency is the fitted concentration of half-maximal effect; nearly all actives have a fitted effect of over 55% in size
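Stably hTDP1-transfected Tdp1-null chicken DT40 cells were treated with library compounds minus camptothecin and grown for at least 48 hr at 37 °C, after which cellular ATP was quantified by luminescence.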
* marks the source's active call; other numbers are inactive results; ? = inconclusive; . = no result given; ! = repeats disagree; [ ] = remark or other dose. Unless noted, calls come from the whole dose curve; as a rule, active = well fitted curve in the direction sought with a large enough effect; inconclusive = small, poorly fitted or top-dose-only effect, or another doubt; inactive = no such curve, though single readings can be large; an effect the other way counts as inactive or inconclusive. Unless noted, % is set by controls: 0 for no effect and ±100 for the full control effect.

SMILES	HT1080 IDH1KD tx	DT40 TDP1 CPT	IL-1B inflam inh	HT1080NT lethal	DT40 TDP1 no CPT
CN(C)CCN(C(=O)/C=C/c1cccs1)c1nc2ccc(Br)cc2s1	-14%	?	23	-11%	?
Cc1ccc(NC(=O)CSc2nc(-c3ccco3)cc(C(F)(F)F)n2)cc1C	2.5µM*	2.3µM*	24	10µM*	3.7µM*
CCOC(=O)C(=CNc1cc(Cl)c(-c2ccco2)c(Cl)c1)C(=O)OCC	-9%	18µM*	-7	?	12µM*
COc1ccccc1CNC(=O)CCC1N=C2c3ccccc3N=C(SCC(=O)Nc3ccc(N(C)C)cc3)N2C1=O (centres undefined)	.	?	.	.	21µM*
O=C(c1cc(C2CC2)nn1-c1ccccc1)N1CCN(Cc2ccccc2)CC1	0%	?	-10	-1%	?
Nc1nonc1-c1nc2ccccc2n1CC(=O)Nc1ccccc1	?	6.5µM*	-11	?	?
Cc1cccc2[nH]c3c(N4CC=C(c5ccc(F)cc5)CC4)ncnc3c12	?	13µM*	-92*	?	15µM*
CC(C)CCNC(=O)CO/N=C/c1ccccc1OC(F)F	0%	-15%	0	1%	-1%
Cc1nc(-c2nc(-c3c(C(=O)NNC(=O)Nc4cccc(Cl)c4)noc3C)cs2)cs1	-20%	?	-12	-28%	?
O=C(CCCSc1nc2ccccc2[nH]1)NCc1ccc(Cl)cc1	-16%	?	-2	-12%	?
COc1ccc(C=NNC(=O)NN=Cc2ccc(OC)c(OC)c2)cc1OC	?	?	?	?	21µM*
CC(C)C(=O)Nc1cccc(C(=O)N2CCCCC2C)c1 (centres undefined)	-1%	18µM*	13	3%	15µM*
COc1ccccc1C(=O)NC(CCSC)C(=O)N1CCC(Cc2ccccc2)CC1 (centres undefined)	-5%	15µM*	-60*	-9%	18µM*
CNC(=S)N=Nc1c(O)[nH]c2ccccc12	-1%	-7%	10	1%	-6%
CN(Cc1ccco1)Cc1cc(-c2ccnc3cc(Cl)ccc23)ccc1O	.	-21%[9.04 µM]	.	.	?
Cc1ccc(CN2CCN(/N=C\C(Br)=C\c3ccccc3)CC2)cc1	?	2.6µM*	-78*	?	8.2µM*
Cc1cccc(OCc2nc(C#N)c(N3CC(C)CC(C)C3)o2)c1 (centres undefined)	-2%	6.5µM*	-10	3%	?
CCN(CC)C(=O)Cn1c(C)c(/C=C/c2cc[n+](C)cc2)c2ccccc21	1%	?	-27	10%	?
Cc1nn(-c2nc(-c3ccc(F)cc3)cc(C(F)(F)F)n2)c(C)c1Cl	.	18µM*	.	.	18µM*
CCc1ccc(OCC(=O)N(Cc2ccco2)Cc2ccccc2Cl)cc1	.	?	.	.	13µM*
COc1ccc(Cn2cc(CN3CC(N4CCN(CCN(C)C)CC4)CS3(=O)=O)nn2)cc1 (centres undefined)	9%	-2%	14	11%	-18%
CCOC(=O)C1CCCN(C(=O)CSc2nnnn2C)C1 (centres undefined)	4%	-1%	-5	-6%	-4%
Cc1cc(C)cc(CC(=O)N2CCC2(C)C(=O)NS(=O)(=O)c2cc(C)ccc2F)c1 (centres undefined)	17%	5%	2	22%	2%
Cc1cccc2nc(-c3ccccn3)c(Nc3ccc(F)cc3)n12	.	12µM*	.	.	18µM*
COc1ccc(C(CNC(=O)COc2ccc(F)cc2Br)N2CCCC2)cc1 (centres undefined)	-14%	?	-54*	-7%	?
SMILES	HT1080 IDH1KD tx	DT40 TDP1 CPT	IL-1B inflam inh	HT1080NT lethal	DT40 TDP1 no CPT
COc1ccc(C(=O)NC(Nc2ccccc2)C(Cl)(Cl)Cl)cc1 (centres undefined)	-18%	-23%	-5	-6%	?
CS(=O)(=O)c1ccc(Cl)c(NC(=O)c2cc(=O)[nH]c3ccc(S(=O)(=O)N4CCOCC4)cc23)c1	17%	-5%	7	5%	-15%
Cc1cc(-n2c(C)cc(C(=O)CN3C(=O)NC4(CCCCCC4)C3=O)c2C)no1	-3%	-25%	-15	-18%	?
CCOc1ccccc1CNC(=O)c1ccc(N2Cc3ccccc3Oc3ncccc32)s1	.	?	.	.	15µM*
CC(C)C[C@@H](C=O)NC(=O)[C@H](CC(C)C)NC(=O)[C@H](CC(C)C)NC(=O)OCc1ccccc1	.	-7%	.	.	-12%
O=C(Nc1cccnc1)c1ccc(N2CCOCC2)c([N+](=O)[O-])c1	5%	-19%	-24	-1%	-13%
C[C@H](CO)N1C[C@H](C)[C@@H](CN(C)S(=O)(=O)c2cn(C)cn2)Oc2c(NS(=O)(=O)c3ccc(F)cc3)cccc2C1=O	13%	-4%	25	17%	-1%
Cc1ccc(NC(=O)[C@H](C)NC(=O)C2CCN(C(=O)[C@@H](N)C(C)C)CC2)cc1	0%	-1%	5	1%	-10%
CCCCN1C(=O)C(CC(=O)NCCCCc2ccccc2)CC(C(=O)N2CCCCCC2)=C1C (centres undefined)	10%	18µM*	0	3%	18µM*
Cc1ccc(-n2c(SCc3ccccc3)nc3c([nH]c4ccccc43)c2=O)cc1	.	-26%	.	.	-5%
COc1ccccc1CNC(=O)CSc1ccc(C(=O)Nc2ccccc2OC)cc1[N+](=O)[O-]	8%	9.2µM*	4	11%	9.2µM*
Cc1ccc(S(=O)(=O)Nc2ccc3c(c2)C(=O)N([C@@H](C)CO)C[C@@H](C)[C@@H](CN(C)C(=O)NC2CCCCC2)OCCCC[C@H](C)O3)cc1	2%	0%	-16	-10%	-16%
CC1(C)SC[C@H](C(=O)Nc2cccc(Cl)c2)N1C=O	-1%	-1%	-20	-6%	4%
COC(=O)c1ccccc1N(C)S(=O)(=O)c1cc2c(cc1C)OCC(=O)N2	?	?	15	-19%	?
COc1ccc(Br)c(C(=O)OCC(=O)NC2CCCCCCC2)c1	0%	1%	11	0%	?
O=C(Nc1cccc(-c2cnc3ccccc3n2)c1)c1ccco1	-10%	?	12	1%	16µM*
COc1ccc(N(C)S(=O)(=O)c2cccc(C(=O)OCC(=O)N3CC(C)CC(C)C3)c2)cc1 (centres undefined)	9%	?	-27	7%	21µM*
CCCCCC(=O)N/N=C/c1ccc(N(C)C)cc1	-3%	-9%	8	3%	-18%
COc1ccccc1C(=O)N1CCOc2ccc(CN3CCN(Cc4ccccn4)CC3)cc2C1	.	2%[9.04 µM]	.	.	-4%
COc1ccc(C(=O)C(C)OC(=O)C2CC3CCCC(C2)C3=O)cc1 (centres undefined)	0%	?	-4	13%	?
Cc1cc(Nc2ccccc2C(=O)O)ccc1Cl	.	-9%	.	.	-24%
Nc1nonc1C(=O)N/N=C/c1cc(Br)ccc1O	2.1µM*	0.92µM*	188	?	1.5µM*
COc1cccc(N2CC(O)=C(c3nc4ccccc4c(=O)[nH]3)C2=N)c1	?	1.5µM*	4	1.3µM*	1.2µM*
